In PubChem BioAssay (NCI) one finds growth data, which are given here for 40 compounds.

About 83,000 compounds went through this panel and 20% of them were active in at least one assay; those are over-represented in the sample as a whole.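 Values shown are percent growth following 48 h exposure of cells in 96-well plates to a single concentration of compound; below 10 was considered active.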 Values without a mark were called inactive. The source made the active and inactive calls.

For the experiment, the system named is HL-60(TB) leukemia. Briefly: NCI-60 one-dose screen, 48 h (100 = growth as untreated, 0 = no growth, -100 = all killed). Particulars: 10 µM unless noted.
As for `COc1ccc(NC(N)=NCCCOc2ccc(F)cc2)cc1`, the growth was 87.7%.
As to `CSc1cc(SC)ncn1`, the growth was 101%.
Under `Cc1ccc(NC(=S)NNC(=S)Nc2ccc(C)cc2)cc1` stands 44.7%; under `O=C1/C(=C/c2ccc([N+](=O)[O-])cc2)COc2ccc(O)c(O)c21`, -14.6% (active); under `COc1cc2c(cc1OCCCOc1cc3c(cc1OC)C(=O)N1CCC[C@H]1C=N3)C=CC(C)(C)O2`, 102%.
Consider `CC(C)Cn1cnc2c(NCn3nc(-c4cc(Cl)cc(Cl)c4Cl)n(/N=C/c4ccc(Cl)cc4)c3=S)nc3ccccc3c21`, for which the growth is 93.3%.
Under `COc1ccc(-c2nc(N3CCN(C(=O)C4CCCCC4)CC3)c3c4c(sc3n2)CCCC4)cc1` stands 39%; under `COc1c(Br)cc(C(c2cc(Br)c(OC)c(Br)c2)c2ccccc2C(=O)O)cc1Br`, 91%.
As to `CN1CCN(c2nc(Nc3ccc(O)cc3)nc3ccccc23)CC1`, the growth is 61.4%.
Under `CCC(C)NCC(=O)O` (stereo not given) stands 100%; under `CC(=O)O[C@H]1CC[C@@]2(C)[C@@H](CC[C@@H]3[C@@H]2CC(=O)[C@@]2(C)[C@H]3C[C@@H](C3CCCC3=O)[C@@H]2C(C)=O)C1` (stereo not given in full), 51.8%; under `CC(C)(Sc1cc(C(C)(C)C)c(O)c(C(C)(C)C)c1)Sc1cc(C(C)(C)C)c(OC(=O)CCCC(=O)O)c(C(C)(C)C)c1`, 67.6%.
Under `O=C(NCCNc1nccc(-c2c(-c3cccc(O)c3)nc3sccn23)n1)c1ccc(N2CCOCC2)c(C(F)(F)F)c1` stands 113%; under `CC(=O)Oc1ccccc1C(=O)/C=C/c1cccc([N+](=O)[O-])c1`, 17.3%.
Then `C#CCOC(=O)C(N)CS` (stereo not given), with 120%; and `CCCCCCCCCCN(CCCCCCCCCC)CC(=O)c1ccc2cc(Br)c3ccccc3c2c1`, with -62.2% (active); and `COc1ccc2c(c1)c(-c1nc(-c3cn(C)c4ncccc34)cs1)cn2CCCN1CCCCC1`, with 4.1% (active).
With `CCCC(NC(=O)OCc1ccccc1)C(=O)O` (stereo not given), the growth is 44.9%.
`COC(=O)[C@@]1(C)CC[C@]2(C)CC[C@]3(C)C4=CC=C5C(=CC(=O)C(O)=C5C)[C@]4(C)[C@@H](O)C[C@@]3(C)[C@@H]2C1`: the growth was 49.6%.
Under `C=C(CN1CC=CCC1)[C@@H]1CC[C@]2(COC(C)=O)CC[C@]3(C)[C@H](CC[C@@H]4[C@@]5(C)CC[C@H](O)C(C)(C)[C@@H]5CC[C@]43C)[C@@H]12` stands 102%.
Under `O=C(Cc1ccc(-c2ccc(OCCN3CCOCC3)cc2)cn1)NCc1ccccc1` stands -31.2% (active).
As for `COC(=O)C(=Cc1ccccc1[N+](=O)[O-])C(=O)OC`, the growth was -48% (active).
For the compound `CCn1c(C)nc([N+](=O)[O-])c1Sc1nc(N)nc2nc[nH]c12`, the growth was 50.9%.
For the compound `COc1ccc(-n2nc(C(=O)NCC(=O)Nc3nc4cc(OC)ccc4s3)c3ccccc3c2=O)cc1`, the growth is 61.7%.
On to `COc1ccc(-c2c(C)nn3c(NCCN4CCOCC4)cc(C)nc23)cc1OC`, for which the growth was 107%.
For `COc1ccc2sc3c(NCCCNCCO)nc4ccccc4c3c(=O)c2c1`, the growth was 36.5%.
Then `c1ccc(C(=NNc2nc3ccccc3o2)c2ccccn2)nc1`, with -11.8% (active); and `O=C1/C(=C\c2ccc([N+](=O)[O-])cc2)CS(=O)(=O)C/C1=C/c1ccc([N+](=O)[O-])cc1`, with -38.4% (active); and `O=c1c2cc(F)ccc2sc2c(NCCO)nc3ccccc3c12`, with 91.9%.
`CCCCCCN(CCCCCC)CCC(O)c1ccc2ccccc2c1` (stereo not given): the growth was 42.4%.
Then `COc1ccc2ccccc2c1/C=N/N1CCCCC1`, with 94.3%; and `Cn1cc(-c2csc(-c3cn(CCN)c4ccccc34)n2)c2cccnc21`, with 26.5%; and `Cc1cc(O)c(C2=NN(c3ccc(S(N)(=O)=O)cc3)C(c3ccccc3O)C2)cc1Cl` (stereo not given), with -35.4% (active).
With `O=C1/C(=C/c2cn(-c3ccccc3)nc2-c2ccccc2)SC(=S)N1C1CCCCC1`, the growth was 116%.
Under `CC1CCN(CCCCCOc2ccc3oc4ccc(Cl)cc4c(=O)c3c2)CC1` stands 39.6%; under `O=c1c2cccc3c(N4CCOCC4)ccc(c32)c2nc3ccccc3n12`, 80.2%.
On to `CSc1[nH]c(=O)ncc1F`, for which the growth was 106%.
As to `O=C(Cc1ccc(/C=C/C(=O)c2ncc[nH]2)cc1)Nc1ccc(Cl)cc1`, the growth is -14.5% (active).
Then `CCCCCCCCCCCCS(=O)CC(C)O` (stereo not given), with 99%; and `CC(=O)OC[C@]12CC[C@@H](C(=O)CBr)[C@@H]1[C@H]1CC[C@@H]3[C@@]4(C)CCCNC(C)(C)[C@@H]4CC[C@@]3(C)[C@]1(C)CC2`, with -18% [100 µM] (active).
